Data reported in PubChem BioAssay (NCI).
About 83,000 compounds went through this panel and 20% of them were active in at least one assay; those are over-represented in the sample as a whole.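 For each line, cells grew in 96-well plates with the test compound present at a single concentration for 48 hours.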 A number with no mark means an inactive call. Active and inactive are the calls of the source. Rule for the calls: active = growth percent below 10; inactive = the rest.

Test system: A549/ATCC NSCLC
Experiment: NCI-60 one-dose screen, 48 h (100 = growth as untreated, 0 = no growth, -100 = all killed)
Settings: 10 µM unless noted

Compound | growth
Cc1nc(-c2cc3ccccc3oc2=O)ccc1C(=O)/C=C/c1ccccn1 | 66.5%
Nc1c(C(=O)Nc2ccc(C(F)(F)F)cc2)sc2nc(-c3cnccn3)cc(-c3cccs3)c12 | 77.9%
O=C1Nc2cc(Cl)ccc2/C1=C\c1ccc(OCc2ccc(Br)cc2F)cc1 | -28.9% (active)
C=CCSc1ccc2c(c1)C(N1CCNCC1)=Nc1ccccc1O2 | 71.7% [8.25 µM]
COc1ccc(NC2=CC(=O)C(C)=C(C)C2=O)cc1 | 97.3%
CS(=O)(=O)c1ccc(-c2nc3ccccn3c2-c2nc3ccc([N+](=O)[O-])cc3[nH]2)cc1 | 99.8%
CCOC(=O)c1c(Nc2ccccc2)nn2c(-c3ccco3)c(C#N)cnc12 | 95.2%
COc1ccc(NC(=O)c2sc3nc(-c4cnccn4)cc(-c4cccs4)c3c2N)cc1 | 72.5%
CC(=O)c1ccc(Nc2nc(SC(C)C)nc(-c3ccccc3)c2C#N)cc1 | 93.5%
COc1ccc(N/N=C/c2c(-c3ccc(S(C)(=O)=O)cc3)nc3ccccn23)cc1 | 36.9%
O=C1C2=C(C(=O)c3c(O)cccc31)C(c1ccco1)c1sc(=O)[nH]c1S2 (configuration not stated) | -47.7% (active)
COc1ccc(/C=C2\SC(=Nc3cc(C)on3)NC2=O)cc1 | 102%
COc1ccc(-c2nc3ccc(-c4nnc(SCC(=O)Nc5ccc(C(=O)/C=C/c6ccccc6)cc5)o4)cc3[nH]2)cc1OC | 102%
O=C(CSc1nnc(-c2ccc3nc(-c4ccc(Cl)cc4)[nH]c3c2)o1)Nc1ccc(C(=O)/C=C/c2ccc(Cl)cc2)cc1 | 95.5%
OC1CCN(CCCOc2c3ccccc3nc3c2oc2ccccc23)CC1 | -12.2% (active)
Nc1cc(-c2c[nH]c3ccccc23)nc2cc(-c3c[nH]c4ccccc34)nn12 | 58.3%
N[C@@H](Cc1cn(-c2c3ccccc3nc3ccccc23)nn1)C(=O)O | 102%
CCN1CCN(S(=O)(=O)c2oc(-c3ccc(Cl)cc3)nc2C#N)CC1 | 95.6%
OC1CCc2c(-c3ccc4ncnc(N5CCc6cc(F)c(Cl)cc65)c4c3)cncc21 (configuration not stated) | 50.3%
O=C(N/N=C/c1ccc([N+](=O)[O-])o1)c1[nH]c2ccc(Br)cc2c1-c1ccccc1 | 21.6%
N#Cc1ccc(C(=O)CSc2nc(Nc3ccc(S(N)(=O)=O)cc3)c3ccccc3n2)cc1 | 108%
COc1cc(/C=C/C(=O)c2cc(OC)c(OC)c(OC)c2)ccc1Oc1nc(NCCO)nc(N2CCOCC2)n1 | 6.84% (active)
NC(=O)c1c(NC(=O)c2ccc(C3CCCCC3)cc2)sc2c1CCC(=O)C2 | 10.8%
COc1cc2nc(-c3ccc(C(F)(F)F)cc3)cc(OCCCNCC3CCCO3)c2cc1OC (configuration not stated) | 37.3%
Nc1c(C(=O)c2ccc(Br)cc2)oc2nc(-c3cnccn3)cc(-c3cccs3)c12 | 103%
Cc1sc2c(c1C)c(=O)nc1c(-c3nc(-c4ccc(F)cc4)no3)n[nH]n12 | 106%
COc1cc(/C=C/C(=O)c2ccc(Cl)cc2)ccc1Oc1nc(NCCO)nc(N2CCOCC2)n1 | 103%
O=C(Oc1ccc2ccc(=O)oc2c1)c1ccc(Cl)cc1 | 94.2%
COc1cc(/C=C/C(=O)c2ccccc2)ccc1Oc1nc(NCCO)nc(N2CCOCC2)n1 | 98.8%

Test system: 786-0 renal
Experiment: as above
Settings: 10 µM unless noted

Compound | growth
Clc1ccc2oc3c(NCCCN4CCOCC4)c4ccccc4nc3c2c1 | 20%
CN(C)c1ccc(/C=C2\Cc3c(F)ccc(Br)c3C2=O)cc1 | 98.2%
O=C(N/N=C/c1ccc([N+](=O)[O-])s1)c1[nH]c2ccc(Br)cc2c1-c1ccccc1 | 9.9% (active)
CC(O)C(NC(=O)C1CCCN1C(=O)CNC(=O)C1CC(=O)NCC(=O)NC(Cc2c[nH]c3ccccc23)C(=O)NC(Cc2ccc(O)cc2)C(=O)NCC(=O)NC(CO)C(=O)NC(CCC(N)=O)C(=O)NC(Cc2c[nH]c3ccccc23)C(=O)N1)C(=O)NCC(=O)NC(CCC(N)=O)C(=O)NC(CCCNC(=N)N)C(=O)NC(CC(=O)O)C(=O)O (configuration not stated) | 108%
O=C(CN1CCOCC1)NNc1ncnc2ccccc12 | 58.9%
N#Cc1c(-c2ccc(Cl)cc2)nc(SCc2ccccc2)nc1N1CCNCC1 | 64.3%
Cn1cc(-c2cc(N)n3nc(-c4cn(C)c5ccc(F)cc45)cc3n2)c2cc(F)ccc21 | -87.7% (active)
CS(=O)(=O)c1ccc(-c2nc3ccccn3c2/C=N/Nc2nc(-c3ccc(Cl)cc3)cs2)cc1 | 79.8%
O=c1/c(=C\c2ccc(-c3ccccc3)o2)sc2nc(-c3ccccc3)nn12 | 99.2%
Cc1nc(-c2cc3ccccc3oc2=O)ccc1C(=O)/C=C/c1ccccn1 | 6.4% (active)
Nc1c(C(=O)Nc2ccc(C(F)(F)F)cc2)sc2nc(-c3cnccn3)cc(-c3cccs3)c12 | -90.3% (active)
O=C1Nc2cc(Cl)ccc2/C1=C\c1ccc(OCc2ccc(Br)cc2F)cc1 | -92.5% (active)
C=CCSc1ccc2c(c1)C(N1CCNCC1)=Nc1ccccc1O2 | 60.4% [8.25 µM]
COc1ccc(NC2=CC(=O)C(C)=C(C)C2=O)cc1 | 90.5%
CS(=O)(=O)c1ccc(-c2nc3ccccn3c2-c2nc3ccc([N+](=O)[O-])cc3[nH]2)cc1 | 101%
CCOC(=O)c1c(Nc2ccccc2)nn2c(-c3ccco3)c(C#N)cnc12 | 67.2%
COc1ccc(NC(=O)c2sc3nc(-c4cnccn4)cc(-c4cccs4)c3c2N)cc1 | 62.7%
CC(=O)c1ccc(Nc2nc(SC(C)C)nc(-c3ccccc3)c2C#N)cc1 | 84.7%
COc1ccc(N/N=C/c2c(-c3ccc(S(C)(=O)=O)cc3)nc3ccccn23)cc1 | 48%

Compound | growth
O=C1C2=C(C(=O)c3c(O)cccc31)C(c1ccco1)c1sc(=O)[nH]c1S2 (configuration not stated) | 62.3%
COc1ccc(/C=C2\SC(=Nc3cc(C)on3)NC2=O)cc1 | 102%
COc1ccc(-c2nc3ccc(-c4nnc(SCC(=O)Nc5ccc(C(=O)/C=C/c6ccccc6)cc5)o4)cc3[nH]2)cc1OC | 99.3%
O=C(CSc1nnc(-c2ccc3nc(-c4ccc(Cl)cc4)[nH]c3c2)o1)Nc1ccc(C(=O)/C=C/c2ccc(Cl)cc2)cc1 | 92.6%
OC1CCN(CCCOc2c3ccccc3nc3c2oc2ccccc23)CC1 | 7.21% (active)
Nc1cc(-c2c[nH]c3ccccc23)nc2cc(-c3c[nH]c4ccccc34)nn12 | 46.8%
N[C@@H](Cc1cn(-c2c3ccccc3nc3ccccc23)nn1)C(=O)O | 105%
CCN1CCN(S(=O)(=O)c2oc(-c3ccc(Cl)cc3)nc2C#N)CC1 | -49.7% (active)
OC1CCc2c(-c3ccc4ncnc(N5CCc6cc(F)c(Cl)cc65)c4c3)cncc21 (configuration not stated) | 43.7%
O=C(N/N=C/c1ccc([N+](=O)[O-])o1)c1[nH]c2ccc(Br)cc2c1-c1ccccc1 | -5.08% (active)
N#Cc1ccc(C(=O)CSc2nc(Nc3ccc(S(N)(=O)=O)cc3)c3ccccc3n2)cc1 | 105%
COc1cc(/C=C/C(=O)c2cc(OC)c(OC)c(OC)c2)ccc1Oc1nc(NCCO)nc(N2CCOCC2)n1 | -5.28% (active)
NC(=O)c1c(NC(=O)c2ccc(C3CCCCC3)cc2)sc2c1CCC(=O)C2 | 26.3%
COc1cc2nc(-c3ccc(C(F)(F)F)cc3)cc(OCCCNCC3CCCO3)c2cc1OC (configuration not stated) | -55.2% (active)
Nc1c(C(=O)c2ccc(Br)cc2)oc2nc(-c3cnccn3)cc(-c3cccs3)c12 | 102%
Cc1sc2c(c1C)c(=O)nc1c(-c3nc(-c4ccc(F)cc4)no3)n[nH]n12 | 99.4%
COc1cc(/C=C/C(=O)c2ccc(Cl)cc2)ccc1Oc1nc(NCCO)nc(N2CCOCC2)n1 | 101%
O=C(Oc1ccc2ccc(=O)oc2c1)c1ccc(Cl)cc1 | 100%
COc1cc(/C=C/C(=O)c2ccccc2)ccc1Oc1nc(NCCO)nc(N2CCOCC2)n1 | 105%
